The entries come from a sample that favours hits as a whole.
CapD inh = Bacillus anthracis CapD inhibitors, primary screen, biochemical, fluorescence intensity; AID 492967, 2010; purified CapD enzyme, fluorescence intensity read-out; stronger effect = lower value; CapD gamma-glutamyltranspeptidase (Bacillus anthracis Ames Ancestor); z-score (concentration not given with the values); actives 0.23% (n = 140,000); in the data active = z-score mostly below about -2.9, no sharp cut-off; inactive = mostly above about -1.9
Active calls of the source: *.

SMILES | CapD inh
COc1ccc(-c2nn(C3CC(=O)C4OCC3O4)c(=S)n2-c2ccccc2)cc1OC (stereo not drawn) | -0.28
CC(C)(C)c1cc(OC(=O)c2ccc(Cl)cc2Cl)c(C(C)(C)C)cc1OC(=O)c1ccc(Cl)cc1Cl | 0.215
CCC(=O)N1CCc2cc(S(=O)(=O)Nc3ccccc3OC)ccc21 | 0.41
Cc1cc(C)cc(-n2c(C)cc(/C=C(\C#N)C(=O)Nc3ccccc3)c2C)c1 | 0.32
CC1=NNC(=O)C1Cc1ccccc1 (stereo not drawn) | -0.42
CN(C)CC1CCCCC1OC(=O)c1ccc(Br)o1 (stereo not drawn) | 1.1
O=C(O)c1cc2ccc(O)cc2oc1=O | 90.1
Fc1cccc(-c2csc(-c3ccc(-c4csnn4)cc3)n2)c1 | 0.135
CC(=O)Oc1ccc(-n2c(C)cc(/C=C3\C(=O)NC(=S)N(c4ccc(C)cc4)C3=O)c2C)cc1 | -0.56
CCCOc1ccc(Cl)cc1C(=O)O | -0.655
O=C(NCc1cccs1)c1cc(-c2ccco2)on1 | 0.18
COc1ccc(NCc2cn[nH]c2-c2ccccc2)c(OC)c1 | 0.575
C=C(C)CSc1nnc2c(n1)[nH]c1ccccc12 | -0.025
O=C(c1cc2ccc3cccnc3c2[nH]1)N1CCCC1 | 1.3
Cc1[nH]c2ccccc2c1CN1CCN(c2ccc(F)cc2)CC1 | 0.485
Cc1ccc(NC2OC(CO)C(O)C2O)cc1C (stereo not drawn) | 0.565
CC(C)CCN1CSC2=C(C#N)C(c3ccc(F)cc3)CC(=O)N2C1 (stereo not drawn) | -1.31
CCN(C(C)=O)c1ccccc1C | -0.63
COc1ccc2c(c1)N(CCCS(=O)(=O)[O-])/C(=C/c1sc3ccccc3[n+]1C)S2 | -0.195
COc1ccc(NC(C)=O)cc1C | 6.2
CN1CCN(C(=O)C(Cc2ccccc2)NC(=O)c2ccccc2NC(=O)c2ccccc2)CC1 (stereo not drawn) | 0.61
O=C(Nc1ccc(-n2cc(-c3cnccn3)cn2)cc1)c1ccco1 | 1.26
CC(=NCCc1ccc(F)cc1)C1=C(O)c2ccccc2C1=O | -4.78*
Cc1cc(N2C(=O)NC(=O)/C(=C\C=C\c3ccco3)C2=O)ccc1Br | -0.89
NC(=O)c1oc2ccccc2c1NC(=O)c1cccs1 | 0.765
SMILES | CapD inh
CSC1=N/C(=C/c2ccco2)C(=O)N1 | -2.93
Cc1cccc(/C=C2\Sc3ccc(C(=O)NCCC(C)C)cc3N(C)C2=O)c1 | -0.405
CCc1nc(C)ccc1OCC(N)=O | 0.37
Cc1c(F)cccc1/C=N/NC(=O)c1ccc(C(F)(F)F)cc1 | 0.225
N=C1S/C(=C/c2ccco2)C(=O)N1c1nccs1 | -4.33*
O=C(CCN1CCOCC1)Nc1cc(C(=O)N2CCc3ccccc3C2)ccc1N1CC2CC(C1)c1cccc(=O)n1C2 (stereo not drawn) | -0.125
O=C(Nc1ccc(C2=NCCO2)cc1)c1ccc(C(F)(F)F)cc1 | 1.32
CN(C)/C=C/C=C1\N=C(c2ccccc2)OC1=O | -6.99*
COc1cc(C2C(C#N)=C(N)Oc3n[nH]c(-c4ccc(C)cc4)c32)cc(OC)c1OC(=O)N1CCOCC1 (stereo not drawn) | -0.22
COc1cc(OC)c(/C=N/NC(=O)Cc2c[nH]c3ccccc23)cc1Br | 0.9
O=C(c1ccc(CSc2ccccn2)o1)N1CCN(C/C=C/c2ccccc2)CC1 | -0.49
O=C(Nc1cccc(C(=O)c2ccccc2)c1)c1ccc([N+](=O)[O-])cc1 | -0.51
O=C(O)CC(C(=O)O)N1C(=O)/C(=C/c2ccc(-c3ccc(Br)cc3)o2)SC1=S (stereo not drawn) | -4.46*
Cc1ccc(OC(=O)OCSc2nn[nH]n2)cc1 | -7.11*
CCN1C(=O)/C(=C\c2ccc(OC)cc2)C(C(=O)OC)=C1C | -4.86*
CSC1=C(C#N)C(=C(C#N)C#N)NC(C)=N1 | -4.51*
CSC(=CC(=O)c1ccco1)SC | -2.17
Clc1cc(Cl)c(OCc2cc(-c3ccccc3)no2)cc1Cl | -0.9
COc1ccc(CCNC(=O)c2sc3nc(C)nc(N4CCOCC4)c3c2C)cc1OC | 1.11
O=C1c2sc3nnc(-c4ccccc4)c(=O)n3c2C(=O)N1c1ccc(Br)cc1 | 0.305
O=C(/C=C/c1ccccc1)Nc1ccc(C(=O)O)cc1 | -2.54
CN(C)c1ccc(/C=C(\C#N)C(N)=C(C#N)C#N)cc1 | -0.45
CN(C)/C=C/C=C1\CC/C(=C\C=C\N(C)C)C1=O | -7.29*
Cc1nnc(-c2cccc(S(=O)(=O)N3CCN(C(c4ccccc4)c4ccccc4)CC3)c2)o1 | -0.015
CC(=O)Oc1ccc(/C=C2/C(=N)N3C(=NC2=O)SN=C3SC(C)C)cc1 | -0.23
SMILES | CapD inh
CC(=O)N1CCC(N(C(=O)c2ccc(C(F)(F)F)cc2)c2ccc3[nH]c(C)cc3c2)CC1 | -0.03
CSCCC(C(=O)O)N1C(=O)/C(=C/c2ccc(O)cc2)SC1=S (stereo not drawn) | -4.04*
COc1ccc(CN2CCCCCC2)cc1 | 0.375
Cc1ccc(/C=C2\CC/C(=C\c3ccc(C)o3)C2=O)o1 | 1.2
COc1cc(/C=C2\C(=O)NC(=S)N(c3ccc(Cl)cc3)C2=O)cc([N+](=O)[O-])c1O | -2.81
CC(C)(C)C1(C)OC(=O)C(=Cc2ccccc2Cl)C(=O)O1 (stereo not drawn) | -0.365
COC(=O)/C(C#N)=C1\NC(C)=NC(SC)=C1C#N | -0.865
COc1cc(C=C(C#N)C#N)ccc1O | -4.3*
O=C(O)CCC(=O)N1CCc2cc(S(=O)(=O)NCc3ccccc3)ccc21 | -1.62
c1ccc(N2CCN(c3c4c(nc5nncn35)CCC4)CC2)cc1 | 2.53
C=CCN1C(=O)/C(=C\c2ccccc2)C(C(=O)OC)=C1C | -1.31
Cc1cc(=O)n(CCc2ccccc2)c(O)c1C#N | 6.08
CCOC(=O)N1CCN(C(=O)CSc2nc3c([nH]c4ccccc43)c(=O)n2-c2ccccc2)CC1 | 0.665
COc1ccc(OC)c(/C=C2/SC(=S)N(CC(=O)O)C2=O)c1 | -2.25
CCOC(=O)c1[nH]c(=O)[nH]c1CN(Cc1ccco1)Cc1[nH]c(=O)[nH]c1C(=O)OCC | 0.435
CCN1CCCC1CNC(=O)c1cnc(SC)nc1-c1ccccc1 (stereo not drawn) | -1.47
CN1C(=O)/C(=c2/[nH][nH]c(=O)/c2=C\C=C\c2ccccc2)C(=O)c2ccccc21 | -5.16*
CC1=C(C(=O)Nc2ccccc2C)C(c2ccco2)C(C#N)=C(SCC(=O)Nc2cccc(Cl)c2)N1 (stereo not drawn) | -0.19
CCN(c1ccccc1)c1cc(N(C)C)c2nonc2c1[N+](=O)[O-] | 0.315
c1cncc(-c2[nH]ncc2-c2ccc3ccccc3n2)c1 | 10.6
Cc1ccc(/C(O)=C2\C(=O)C(=O)N(c3ccccn3)C2c2cccc([N+](=O)[O-])c2)cc1 (stereo not drawn) | -0.505
O=C1NC(=O)C2C1Sc1[nH]c(=O)sc1C2c1ccco1 (stereo not drawn) | -4.13*
O=[N+]([O-])c1ccc(SCCO)c2nonc12 | -3.98*
CSC(C)C(=O)C1=C(O)c2ccccc2C1=O (stereo not drawn) | -2.13
O=C(O)c1cc(Nc2ccccc2C(=O)O)nc(Nc2ccccc2C(=O)O)n1 | -5.1*
SMILES | CapD inh
CCOC(=O)c1cccc(O)c1O | -2.7*
C/C=C1/CN2CCC34C(=C(C(=O)OC)C1CC23)Nc1c(O)cccc14 (stereo not drawn) | 0.415
CC1CC(C)(C)N(C(=O)c2ccccc2F)c2ccccc21 (stereo not drawn) | 0.675
COc1ccc(-c2cc(C(F)(F)F)n3ncc(C(=O)N4CCc5ccccc5C4)c3n2)cc1OC | -1.67
S=c1[nH]nc(-c2cccnc2)n1/N=C/C=C/c1ccco1 | -2.51
Cc1ccc(/C(N)=N/OC(=O)Oc2ccccc2)cc1 | -0.01
CS(=O)(=O)c1cc(C#N)c(N2CCN(c3cccc(Cl)c3)CC2)nc1-c1ccc(Cl)cc1 | 0.05
COc1cc(CNc2ccccc2SC)ccc1O | 6.97
